# From the supplement of paper PMC11417369
# ± gives the standard deviation of the averaged measurements. The full ranking holds about 25,000 sequences; the median of “ln(normalized median fluorescence intensity)” is about 8.6, and the highest 2% start at about 10. The sample holds the highest values, similar sequences and a random draw of the others, so the mix is not that of the screen.
# Test system: PfAP2-EXP AP2 domain (GST-tagged)
# Test: gcPBM binding intensity (ln(normalized median fluorescence intensity)); higher = stronger DNA binding
# Procedure, shortened: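 An Agilent 4 × 180k array carrying primer-extended double-stranded 36-bp intergenic genomic probes and negative controls received GST-tagged P. falciparum DNA-binding domains expressed in E. coli, about 25 μg on average, for 1 h. The binding buffer contained 1× PBS, 1% milk, 0.2 mg/ml BSA, 0.5% salmon testes DNA and 0.03% Triton X-100. Binding intensity is the top Masliner-normalised natural-log median intensity across replicate spots of either probe orientation, read after Alexa488 anti-GST antibody staining and a 488 nm scan.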
row,Sequence,gcPBM binding intensity (ln)
1,CTACATAAAAAAATATGTACATATATATATATATAT [XGTACX_site667],10 ± 0.46
2,AAGCATCCTACTGATTGTACATATATATATATATAT [XGTACX_site2150],10.2 ± 0.3
3,AAATAATAAATATATCGTACAAATATCATATATAAA [XGTACX_site2771],8.32 ± 0.38
4,ATAAAAATAAATAAATGTACATATATATATATATAT [XGTACX_site1277],10.1 ± 0.4
5,TACATTGTATACATATGTACACATATATATATATAT [XGTACX_site6174],10.1 ± 0.4
6,TTTCAAAAATGAGTTACACACACACGGATATAAATA [CACACA_site7116],8.88 ± 0.56
7,TCATTCCATACTTTAACACACAAATATATTTAATCC [CACACA_site145],8.76 ± 0.53
8,CATACAGACGAACACACACACATATAAATATAAATA [CACACA_site6443],8.74 ± 0.55
9,AATATATAGAGAGATATGCACACTGTATGAATGCAC [CACACA_site2677],8.58 ± 0.014
10,ATTTTATTTATATACACACACATATATATATTATAT [CACACA_site822],8.77 ± 0.44
11,ATTTTTTTGTTAATTTGTACATAAAATTTTATTTTA [XGTACX_site7007],8.72 ± 0.42
12,AAATAAAATACATATAAACACACATATAAACCAACA [CACACA_site8789],8.88 ± 0.61
13,AAAGGATACAGACACACACACACATATATATATATA [CACACA_site906],10.1 ± 0.4
14,GATGTGATGTATTTGGTATTTTTCGATGTTGGTAGG [CACACA_negctrl_site355],8.79 ± 0.73
15,AAAAGATAATTATGCACACACACACCCAGACACAAC [CACACA_site5428],9.11 ± 0.4
16,ATAAAAAAAAAAAATACACACATATATATATATATA [CACACA_site1709],10.1 ± 0.26
17,CTAAAGTAAATTTAAGCACACACAACGAATTTTTAT [CACACA_site8599],8.65 ± 0.45
18,AATAAAAAAAAAATAAATTTAATAATAATAATAAAA [CACACA_negctrl_site569],8.23 ± 0.33
19,TAGTACACACAAAATACATGCGGGGTTTAATATTTA [TGCATGCA_site576],8.78 ± 0.45
20,TTAAATATAATATTATGTACTAAATATTTTTTTATT [XGTACX_site6121],8.09 ± 0.37
21,ATAAAATCAAAATATACACACAAGGGGGAAAATCAA [CACACA_site2809],8.96 ± 0.42
22,ATCATGTTATATACATGTACATATATATATATATAT [XGTACX_site1329],10.2 ± 0.3
23,TCAAAAAAGACACACCGTACATACTATTTGGACAGG [XGTACX_site7699],8.51 ± 0.36
24,ATATATATATATAATAGTACATATATTTTGAAAGAT [XGTACX_site5800],9.75 ± 0.27

row,Sequence,gcPBM binding intensity (ln)
1,AAGATGGTAAAGAATTGTACGCGCATATATATATTT [XGTACX_site3904],9.69 ± 0.42
2,TTTGAAATGATATATAAACACACATATATATATATA [CACACA_site9170],10.3 ± 0.4
3,CTGAAATTAACAAAAGTGCATAAAAATAAAAAATAT [GTGCAC_site9652],8.99 ± 0.29
4,ATTTGTATATAATATATATAATTTTTTTTTTTTGTT [XGTACX_negctrl_site425],8.2 ± 0.31
5,TTTTAATAATATGGATGTACATAAAAATAAATAAAT [XGTACX_site7937],9.04 ± 0.38
6,CACAAATATACAAATACACACAAATATACAAATACA [CACACA_site2385],8.7 ± 0.41
7,TTTTTATAAAAATGAACACACACATATATATATATA [CACACA_site9160],10.2 ± 0.4
8,ATAAAAAAAAAAAAAAGTACACATATAAAAGTATTG [XGTACX_site8265],8.42 ± 0.41
9,CTTTTTTTTTTATGCACACACAATTATACATTCCTT [CACACA_site3877],9.08 ± 0.37
10,TGAAAAAATATAATTTGTACATATCAGGCAAAAATG [XGTACX_site1824],8.68 ± 0.38
11,ATAAGATGATGGAACTGTAATATATATATATATATA [CACACA_negctrl_site839],10 ± 0.5
12,ATATATATATATTCCACACACACACTAATAAAAAAA [CACACA_site9214],9.94 ± 0.16
13,ATAGGTAATAATAATACACACGGTGAAATATAGATG [CACACA_site9336],8.88 ± 0.47
14,ATATAAATGTATATGACACACATATATATATATATA [CACACA_site889],9.91 ± 0.3
15,TATTTATTGTGATACTTATATTATTTTATGATTAAA [CACACA_negctrl_site901],8.27 ± 0.37
16,GCATATATTATATATTTATTTATTTTTTTTTTTTAA [GTGCAC_negctrl_site193],8.32 ± 0.46
17,TGCTTATCCATTTCTACACACAAAAAAAAAAAAAAA [CACACA_site37],8.28 ± 0.28
18,TATATATTAAAACACACACACATATATATATATATA [CACACA_site3787],10 ± 0.38
19,ATGAATATAATAAAGAAACACACGTATACATAATGA [CACACA_site1355],8.8 ± 0.54
20,ATGAATATATATATTTGTACATATGTATATATATAT [XGTACX_site7527],9.71 ± 0.15
21,AATTTCTATTTTGTGAGTACATACTCCTATTATATA [XGTACX_site3210],8.78 ± 0.26
22,GTATTTTTTTTAATATGTACATATAAAATATTTTAT [XGTACX_site8329],8.96 ± 0.31
23,TAATTTAAAAATTCCTGTACTCAGTTTTTTCTATTT [XGTACX_site4961],8.48 ± 0.39
24,GTTTATATTTAATTTTTTTGTTTTTTTGTGTAATTC [XGTACX_negctrl_site194],8.53 ± 0.47

row,Sequence,gcPBM binding intensity (ln)
1,TAACATATTTTTAATACACACTTAAAAAAGTACTTA [CACACA_site4875],8.31 ± 0.34
2,AAAGGGATAACACCAAAAAAAATAAAAATAAAAATA [GTGCAC_negctrl_site680],8.61 ± 0.54
3,CGAAATCATATGTACACACACATATATATATATATA [CACACA_site2151],10.2 ± 0.62
4,ATAATCTGACAAATGTGTACACATATATATATATAT [XGTACX_site2379],10.3 ± 0.34
5,TGAAATGATATATAAACACACATATATAAATATGTA [CACACA_site7616],8.18 ± 0.42
6,ATATATATATATATATGTACTTATGTCATCATTAAA [XGTACX_site5316],10.3 ± 0.35
7,AAATAAAAAGTAAAGCGTACAAATGATCAAATAATA [XGTACX_site7898],9.04 ± 0.53
8,TTTATAAAAATGAACACACACATATAAATATAAATA [CACACA_site7607],8.65 ± 0.44
9,ATATATATATATTTATGTACATATATTTTTTTTTTT [XGTACX_site8558],9.73 ± 0.28
10,TTACATACAATTGGTGTGCACATATATATATATATA,10.3 ± 0.33
11,GATAAAATGGATGGATGTACATTATTTCCATATAAT [XGTACX_site7781],8.55 ± 0.5
12,TGGTTTCAATAATTAATAAAATATATTATTGTGAAA [CACACA_negctrl_site442],7.95 ± 0.41
13,ATATATATAATATATTGTACATATAATATATATATA [XGTACX_site4792],9.24 ± 0.042
14,CATATACATTGTATATGTACATATATATATATATAT [XGTACX_site3772],10.1 ± 0.36
15,ATTATATATAAATATACACACATATATAAAATACAT [CACACA_site5298],8.39 ± 0.28
16,AAAAAAAAAAAACACACACACACACTAATATATAAA [CACACA_site8302],8.47 ± 0.56
17,TATATCTTAATATACACACACACATATATATATATA [CACACA_site4968],10 ± 0.35
18,ATATATATATATATATGTACACATTAATGTTTTTTT [XGTACX_site167],10.4 ± 0.24
19,AATTATATTTGAAATACACACATAAAAACCATATAG [CACACA_site7598],8.89 ± 0.51
20,TCAAAAATTTATATAGTGCAATATATATATAATGTA,8.31 ± 0.42
21,TTTTTTTTTTTTTTTTTTAAACACCTCAAAAAAAAA [CACACA_negctrl_site807],8.04 ± 0.36
22,TGTGTATATTATATGTGTACATATCAATGTTTATAT [XGTACX_site1885],8.61 ± 0.26
23,CATACACAGAAACACACACACATATATACATATATA [CACACA_site1094],8.59 ± 0.56
24,ATACACACATATATGTGTACATATACATATATATAT [XGTACX_site6744],9.53 ± 0.32

row,Sequence,gcPBM binding intensity (ln)
1,CATATTATATTCTGCTTACACACATATATATATATA [CACACA_site3059],10.1 ± 0.42
2,GTATGTATGTATATATGTACACATTATTATTTAATG [XGTACX_site5802],8.78 ± 0.11
3,AATGTATATATGTAATGTACATATGTAATGTATATA [XGTACX_site6509],8.62 ± 0.46
4,TTTTTTTTTTGATGTTGTACATATATATTATATAAT [XGTACX_site2765],8.55 ± 0.4
5,TACCATTATTTTAAGTGTACATACTAATTTATATAT [XGTACX_site6548],8.61 ± 0.28
6,ATATTGTTATATGTTTGTACATATTTTTTATATTTT [XGTACX_site6834],8.93 ± 0.91
7,TATATGCAAAATGTCACACATGTGATAAATACATAT [CACACA_site4302],8.72 ± 0.36
8,AAAAATATAATATAATGTACACAAAAAAAAAAAATC [XGTACX_site1427],8.73 ± 0.49
9,AGTGTATATAGAAACATACACACATATTAATTTTAC [CACACA_site3127],8.3 ± 0.28
10,ATATATATATATATATGTACATAAACATATATATAT [XGTACX_site1064],10.2 ± 0.21
11,TTATATTATATATATGTGCACATTTTTAAACTTGGA,8.71 ± 0.27
12,TTACACATACATATGTGGGAAAATATTGCTACATAT [CACACA_negctrl_site463],8.57 ± 0.49
13,ATGTACTATAGGCACACACACTCACATATATATATA [CACACA_site5745],9.96 ± 0.22
14,ATTTTGTTATTATATATATATATATATATATATATA [XGTACX_negctrl_site590],10.3 ± 0.57
15,TGTACAAATATGTACACACACACATATATATATATA [CACACA_site584],9.95 ± 0.31
16,TATGTATAAAAATAATGTACAAAATATATTATATGT [XGTACX_site2794],8.69 ± 0.33
17,ATGTAAGTTGTGCATTCACACACATATATATATATA [CACACA_site9086],10.2 ± 0.2
18,AAAAAAAAAAATATCACACACACATAAATATAAACC [CACACA_site2278],8.77 ± 0.49
19,AAATTAAAATAATAATTCTACAAATTAATTTATCAT [XGTACX_negctrl_site44],7.97 ± 0.49
20,AGAATAATAAAATGGGTGCAATAGTTTTTTTTTTTT [GTGCAC_site9823],8.59 ± 0.13
21,ATAAATATCATATATATACACACGTAATACATAATA [CACACA_site4001],8.4 ± 0.44
22,TTTATTTTGTAGTGTACACATATATATATATATATA [CACACA_site5843],10.3 ± 0.36
23,TTTGAAATAAGCAAATGTACATTATTATTAAATATA [XGTACX_site6158],8.38 ± 0.32
